Test results reported in PubChem BioAssay (EPA / NIEHS).
Results filed as inconclusive are left out. Active and inactive are the calls of the source. The calls were made as follows, unless noted: active = hit-call score of the fitted dose curve at least 0.9, where 1 is the maximum; inactive = score below 0.9.

Tests used:
[1] = molecular target: Retinoic acid receptor RXR-alpha (Homo sapiens) (UniProt P19793); test: ATG_RXRa_TRANS: Attagene TRANS-FACTORIAL HepG2 Assay for human Retinoid X Receptor alpha (RXRa) (AID 2283012; active = hit-call score of the fitted dose curve at least 0.9, where 1 is the maximum)
Outline: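 HepG2 cells transiently transfected with GAL4-UAS reporter units and chimeric RXRa-Gal4 protein, treated 24 h. Reporter mRNA measured by RT-PCR, fluorescent labelling, HpaI digestion and capillary electrophoresis. Induction fitted against DMSO.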

[2] = molecular target: human Retinoid X Receptor beta (RXRb), RXRB (gene 6257) (UniProt P28702); test: ATG_RXRb_TRANS: Attagene TRANS-FACTORIAL HepG2 Assay for human Retinoid X Receptor beta (RXRb) (AID 2283013; active = hit-call score of the fitted dose curve at least 0.9, where 1 is the maximum)
Outline: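 HepG2 cells were transiently transfected with multiplexed GAL4-UAS reporters and a chimeric RXRb-Gal4 construct, then exposed for 24 h. Reporter mRNA was quantified by RT-PCR, FAM labeling, HpaI digestion and capillary electrophoresis; gain of signal was scored against DMSO.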

[3] = molecular target: human Thyroid Receptor alpha (THRa1), THRA (gene 7067) (UniProt P10827); test: ATG_THRa1_TRANS: Attagene TRANS-FACTORIAL HepG2 Assay for human Thyroid Receptor alpha (THRa1) (AID 2283014; active = hit-call score of the fitted dose curve at least 0.9, where 1 is the maximum)
Outline: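 HepG2 cells transiently transfected with multiplexed GAL4-UAS reporter units for exogenous chimeric THRa1-Gal4; reporter mRNA measured 24 h after dosing by RT-PCR, 6-FAM labelling, HpaI digestion and capillary electrophoresis. Gain-of-signal fitted versus DMSO baseline.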

[4] = read-out: E-selectin (Homo sapiens) (UniProt P16581); test: BSK_3C_Eselectin: BioMAP Diversity Plus: 3C Assay for Eselectin Biomarker Activity (AID 2283015); settings: primary human endothelial cells (HUVEC); actives raise or lower the signal
Outline: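 Primary human umbilical vein endothelial cells (3C system) were dosed with chemical and cell-surface E-selectin measured by ELISA 24 h later. Bidirectional curve fitting used DMSO as negative control and baseline.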

[5] = read-out: Interleukin-1 alpha (IL1a), IL1A (gene 3552); test: BSK_BE3C_IL1a: BioMAP Diversity Plus: BE3C Assay for Interleukin-1 alpha (IL1a) Biomarker Activity (AID 2283016); settings: primary human bronchial epithelial cells; actives raise or lower the signal
Outline: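 Human primary bronchial epithelial cells, 24 h chemical exposure; IL-1a quantified by ELISA, fitted bidirectionally against DMSO. Cytotoxicity assessed in parallel by SRB total-protein staining at the time of measurement.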

[6] = read-out: Monocyte Chemoattractant Protein-1 (MCP1), CCL2 (gene 6347); test: BSK_3C_MCP1: BioMAP Diversity Plus: 3C Assay for Monocyte Chemoattractant Protein-1 (MCP1) Biomarker Activity (AID 2283017); settings: primary human endothelial cells (HUVEC); actives raise or lower the signal
Outline: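 Primary human umbilical vein endothelial cells (3C system) were exposed to test chemical for 24 h, after which MCP-1 was quantified by ELISA. Activity was fitted bidirectionally against DMSO as negative control and baseline.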

[7] = read-out: Monocyte Chemoattractant Protein-1 (MCP1), CCL2 (gene 6347); test: BSK_4H_MCP1: BioMAP Diversity Plus: 4H Assay for Monocyte Chemoattractant Protein-1 (MCP1) Biomarker Activity (AID 2283018); settings: primary human endothelial cells (HUVEC); actives raise or lower the signal
Outline: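 Human umbilical vein endothelial cells (4H system) exposed to chemicals for 24 h in 96-well format. MCP-1 measured by ELISA; bidirectional fitting against DMSO, with SRB total-protein staining in parallel cultures for cytotoxicity.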

[8] = read-out: Human Leukocyte Antigen - DR isotype (HLADR), HLA-DRA (gene 3122); test: BSK_3C_HLADR: BioMAP Diversity Plus: 3C Assay for Human Leukocyte Antigen - DR isotype (HLADR) Biomarker Activity (AID 2283019); settings: primary human endothelial cells (HUVEC); actives raise or lower the signal
Outline: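 Primary human umbilical vein endothelial cells (3C system) were dosed with compound and cell-surface HLA-DR was quantified by ELISA at 24 h. Activity was fitted bidirectionally against DMSO as negative control and baseline.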

[9] = read-out: Interleukin-8 (IL8), CXCL8 (gene 3576); test: BSK_3C_IL8: BioMAP Diversity Plus: 3C Assay for Interleukin-8 (IL8) Biomarker Activity (AID 2283020); settings: primary human endothelial cells (HUVEC); actives raise or lower the signal
Outline: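 Primary human umbilical vein endothelial cells were dosed for 24 h. IL-8 was quantified by ELISA and fitted bidirectionally against DMSO. Cytotoxicity was assessed in parallel cultures by SRB staining at 560 nm.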

[10] = read-out: Monokine induced gamma interferon (MIG), CXCL9 (gene 4283); test: BSK_3C_MIG: BioMAP Diversity Plus: 3C Assay for Monokine induced gamma interferon (MIG) Biomarker Activity (AID 2283021); settings: primary human endothelial cells (HUVEC); actives raise or lower the signal;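 as to AC50: MIG protein level measured by immunoassay in the treated endothelial cultures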
Outline: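 HUVEC primary endothelial cultures dosed with chemical; MIG quantified by ELISA at 24 h. Data fitted bidirectionally against DMSO control, with parallel SRB total-protein staining for cytotoxicity.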

[11] = molecular target: human Vitamin D Receptor (VDR), VDR (gene 7421) (UniProt P11473); test: ATG_VDR_TRANS: Attagene TRANS-FACTORIAL HepG2 Assay for human Vitamin D Receptor (VDR) (AID 2283022; active = hit-call score of the fitted dose curve at least 0.9, where 1 is the maximum)
Outline: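 HepG2 cells were transiently transfected with multiple GAL4-UAS reporter units, so signal reflects exogenous chimeric receptor-Gal4 activity. After 24 h compound exposure, reporter mRNA was measured by RT-PCR, fluorescent labelling and capillary electrophoresis, fitted for gain of signal versus DMSO.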

[12] = BSK_3C_SRB: Viability Assessment in the BioMAP Diversity Plus: 3C Assay (AID 2283023); settings: primary human endothelial cells (HUVEC);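 also: fitted both ways against DMSO so a hit may be signal rise or drop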
Outline: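 Primary human umbilical vein endothelial cells in the 3C system were read 24 h after compound dosing. Total protein was stained with 0.1% sulforhodamine B after 10% TCA fixation and read at 560 nm, with bidirectional fitting against DMSO as baseline.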

[13] = read-out: Matrix Metallopeptidase 1 (MMP1), MMP1 (gene 4312); test: BSK_BE3C_MMP1: BioMAP Diversity Plus: BE3C Assay for Matrix Metallopeptidase 1 (MMP1) Biomarker Activity (AID 2283024); settings: primary human bronchial epithelial cells; actives raise or lower the signal
Outline: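 Human primary bronchial epithelial cells (BE3C system) dosed for 24 h; MMP-1 quantified by ELISA. Bidirectional fit against DMSO; cytotoxicity tracked in parallel cultures by SRB total-protein staining.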

[14] = BSK_3C_Vis: BioMAP Diversity Plus: 3C Assay for Morphology Visualization (AID 2283025); settings: primary human endothelial cells (HUVEC);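 also: fitted both ways so gain or loss versus DMSO counts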;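 as to AC50: light microscopy image of cell morphology used as background control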
Outline: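 Human umbilical vein endothelial cell morphology was inspected by light microscopy 24 h after chemical dosing; scored bidirectionally relative to DMSO.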

[15] = read-out: Pselectin, SELP (gene 6403); test: BSK_4H_Pselectin: BioMAP Diversity Plus: 4H Assay for Pselectin Biomarker Activity (AID 2283026); settings: primary human endothelial cells (HUVEC); actives raise or lower the signal
Outline: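 Primary human umbilical vein endothelial cells were treated 24 h, and cell-surface P-selectin was then quantified by ELISA. Bidirectional fit versus DMSO; cytotoxicity checked in parallel cultures by SRB total-protein staining.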

[16] = BSK_4H_SRB: Viability Assessment in the BioMAP Diversity Plus: 4H Assay (AID 2283027); settings: primary human endothelial cells (HUVEC);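 also: cells exposed to compound for 24 h before staining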;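 as to AC50: curves fitted both ways versus DMSO so AC50 may be loss or gain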
Outline: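 Human umbilical vein endothelial cells were dosed with chemical and, after 24 h, fixed with 10% TCA, stained with 0.1% sulforhodamine B, and read at 560 nm to give total protein as a cytotoxicity measure. Bidirectional fitting relative to DMSO control.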

[17] = BSK_BE3C_SRB: Viability Assessment in the BioMAP Diversity Plus: BE3C Assay (AID 2283028); settings: primary human bronchial epithelial cells;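 as to AC50: fitted both ways so AC50 may mark signal gain or loss versus DMSO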
Outline: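 Human primary bronchial epithelial cells were exposed to test chemicals for 24 h. Total protein in parallel cultures was then measured by staining with 0.1% sulforhodamine B after 10% TCA fixation, with absorbance read at 560 nm. Activity was fitted bidirectionally against DMSO.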

[18] = read-out: Thrombomodulin, THBD (gene 7056); test: BSK_3C_Thrombomodulin: BioMAP Diversity Plus: 3C Assay for Thrombomodulin Biomarker Activity (AID 2283029); settings: primary human endothelial cells (HUVEC); actives raise or lower the signal
Outline: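 Human umbilical vein endothelial cells were exposed to chemicals for 24 h; cell-surface thrombomodulin quantified by ELISA, with bidirectional fitting against DMSO baseline.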

[19] = molecular target: human RAR-related Orphan Receptor gamma (RORg), RORC (gene 6097) (UniProt P51449); test: ATG_RORg_TRANS: Attagene TRANS-FACTORIAL HepG2 Assay for human RAR-related Orphan Receptor gamma (RORg) (AID 2283011; active = hit-call score of the fitted dose curve at least 0.9, where 1 is the maximum)
Outline: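 Readout: reporter transcript induction (RT-PCR, fluorescent primer extension, capillary electrophoresis) after 24 h compound exposure of transiently transfected HepG2 cells carrying a RORg-Gal4 chimera and GAL4-UAS reporters; DMSO served as baseline, with increasing signal fitted.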

Measured: AC50

Sequence of E-selectin (Homo sapiens) (P16581 whole entry, looked up): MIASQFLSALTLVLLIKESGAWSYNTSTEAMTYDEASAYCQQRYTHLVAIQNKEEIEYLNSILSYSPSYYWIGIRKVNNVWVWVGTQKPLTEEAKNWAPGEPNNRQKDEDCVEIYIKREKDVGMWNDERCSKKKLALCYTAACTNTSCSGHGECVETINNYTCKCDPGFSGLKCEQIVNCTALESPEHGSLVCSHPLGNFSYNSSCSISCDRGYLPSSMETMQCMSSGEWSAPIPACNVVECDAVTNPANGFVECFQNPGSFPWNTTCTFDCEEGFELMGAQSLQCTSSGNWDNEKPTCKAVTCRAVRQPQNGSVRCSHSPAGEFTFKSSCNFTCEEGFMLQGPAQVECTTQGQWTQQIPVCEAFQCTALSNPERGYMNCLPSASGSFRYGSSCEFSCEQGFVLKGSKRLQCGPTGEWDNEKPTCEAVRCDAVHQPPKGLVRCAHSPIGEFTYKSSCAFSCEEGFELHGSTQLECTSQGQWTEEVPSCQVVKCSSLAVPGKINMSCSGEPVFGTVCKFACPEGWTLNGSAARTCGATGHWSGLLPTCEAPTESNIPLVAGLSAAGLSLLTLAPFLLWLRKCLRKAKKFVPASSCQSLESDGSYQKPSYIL
Sequence of human Vitamin D Receptor (VDR), VDR (gene 7421) (P11473 whole entry, looked up, the tested form may be a part): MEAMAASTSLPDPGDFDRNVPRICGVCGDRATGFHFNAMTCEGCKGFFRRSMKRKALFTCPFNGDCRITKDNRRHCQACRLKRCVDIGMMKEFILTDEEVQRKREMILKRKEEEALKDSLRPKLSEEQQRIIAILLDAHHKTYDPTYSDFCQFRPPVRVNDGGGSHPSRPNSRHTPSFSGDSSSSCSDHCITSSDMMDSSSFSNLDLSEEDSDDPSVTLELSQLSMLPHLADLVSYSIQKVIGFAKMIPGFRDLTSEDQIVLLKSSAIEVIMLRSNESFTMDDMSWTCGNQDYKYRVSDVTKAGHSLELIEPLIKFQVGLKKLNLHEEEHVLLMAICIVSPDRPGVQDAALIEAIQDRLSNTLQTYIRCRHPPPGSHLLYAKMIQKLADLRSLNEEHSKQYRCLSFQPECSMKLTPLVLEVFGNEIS
Sequence of human Retinoid X Receptor beta (RXRb), RXRB (gene 6257) (P28702 whole entry, looked up, the tested form may be a part): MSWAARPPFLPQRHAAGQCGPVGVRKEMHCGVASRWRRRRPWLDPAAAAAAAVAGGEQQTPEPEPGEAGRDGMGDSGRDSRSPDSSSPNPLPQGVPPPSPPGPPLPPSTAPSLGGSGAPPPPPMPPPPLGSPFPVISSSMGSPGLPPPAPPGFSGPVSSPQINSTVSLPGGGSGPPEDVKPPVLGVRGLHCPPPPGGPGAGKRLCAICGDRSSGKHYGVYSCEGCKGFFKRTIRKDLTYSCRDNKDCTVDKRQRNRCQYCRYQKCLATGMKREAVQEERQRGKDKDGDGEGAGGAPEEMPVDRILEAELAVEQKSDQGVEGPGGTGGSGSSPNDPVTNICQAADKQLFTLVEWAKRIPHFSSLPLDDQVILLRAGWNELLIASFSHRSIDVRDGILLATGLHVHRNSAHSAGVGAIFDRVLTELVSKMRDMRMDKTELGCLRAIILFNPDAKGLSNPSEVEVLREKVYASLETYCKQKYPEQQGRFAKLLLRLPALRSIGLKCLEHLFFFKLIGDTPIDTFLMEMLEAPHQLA
Sequence of human Thyroid Receptor alpha (THRa1), THRA (gene 7067) (P10827 whole entry, looked up, the tested form may be a part): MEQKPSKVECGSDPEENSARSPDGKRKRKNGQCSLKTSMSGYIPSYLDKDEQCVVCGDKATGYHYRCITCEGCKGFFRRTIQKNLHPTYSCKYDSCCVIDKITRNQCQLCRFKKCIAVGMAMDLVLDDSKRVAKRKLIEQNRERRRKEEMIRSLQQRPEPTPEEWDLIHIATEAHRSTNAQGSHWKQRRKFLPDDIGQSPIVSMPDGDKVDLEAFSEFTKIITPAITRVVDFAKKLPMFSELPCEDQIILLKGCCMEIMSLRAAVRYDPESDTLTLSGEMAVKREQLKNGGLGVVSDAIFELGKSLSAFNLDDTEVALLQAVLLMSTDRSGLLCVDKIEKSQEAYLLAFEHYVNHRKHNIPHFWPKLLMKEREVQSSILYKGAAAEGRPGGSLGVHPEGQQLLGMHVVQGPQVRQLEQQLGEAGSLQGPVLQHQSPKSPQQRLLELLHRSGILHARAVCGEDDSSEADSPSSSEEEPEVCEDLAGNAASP
Sequence of Retinoic acid receptor RXR-alpha (Homo sapiens) (P19793 whole entry, looked up, the tested form may be a part): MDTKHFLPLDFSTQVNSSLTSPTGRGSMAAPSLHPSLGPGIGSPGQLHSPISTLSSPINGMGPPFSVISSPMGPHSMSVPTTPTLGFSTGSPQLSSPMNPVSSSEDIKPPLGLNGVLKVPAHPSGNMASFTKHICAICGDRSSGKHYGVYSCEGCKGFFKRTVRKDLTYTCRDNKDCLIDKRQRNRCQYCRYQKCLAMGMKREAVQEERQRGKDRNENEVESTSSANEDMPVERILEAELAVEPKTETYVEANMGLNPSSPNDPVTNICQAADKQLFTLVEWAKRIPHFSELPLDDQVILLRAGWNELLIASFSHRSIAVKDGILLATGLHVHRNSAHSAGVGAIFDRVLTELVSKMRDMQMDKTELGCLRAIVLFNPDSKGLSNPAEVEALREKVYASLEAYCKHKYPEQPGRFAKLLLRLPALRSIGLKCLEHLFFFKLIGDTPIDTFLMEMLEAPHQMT
Sequence of human RAR-related Orphan Receptor gamma (RORg), RORC (gene 6097) (P51449 whole entry, looked up, the tested form may be a part): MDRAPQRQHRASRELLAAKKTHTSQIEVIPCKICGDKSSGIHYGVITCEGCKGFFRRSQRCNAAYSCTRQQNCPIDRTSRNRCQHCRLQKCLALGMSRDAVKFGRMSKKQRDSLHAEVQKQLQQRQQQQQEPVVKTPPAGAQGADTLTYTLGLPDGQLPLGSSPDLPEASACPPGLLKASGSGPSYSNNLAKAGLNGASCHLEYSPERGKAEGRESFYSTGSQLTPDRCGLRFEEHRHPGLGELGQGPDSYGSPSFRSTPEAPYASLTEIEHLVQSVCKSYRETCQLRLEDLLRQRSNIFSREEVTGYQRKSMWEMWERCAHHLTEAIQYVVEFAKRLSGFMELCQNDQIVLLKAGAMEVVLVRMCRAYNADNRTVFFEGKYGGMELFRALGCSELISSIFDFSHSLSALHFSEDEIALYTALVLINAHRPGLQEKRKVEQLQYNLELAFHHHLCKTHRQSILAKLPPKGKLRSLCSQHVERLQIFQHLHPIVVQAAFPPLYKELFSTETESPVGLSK

CCNc1nc(NC(C)C)nc(SC)n1
inactive: [1] | [2] | [3] | [4] | [5] | [6] | [7] | [8] | [9] | [10] | [11] | [12] | [13] | [14] | [15] | [16] | [17]

c1cc2ccc3cccc4ccc(c1)c2c34
inactive: [1] | [3] | [4] | [5] | [6] | [7] | [8] | [9] | [10] | [11] | [12] | [13] | [15] | [16] | [17] | [18]
active: [2] 41.4 µM

Cc1cccc([N+](=O)[O-])c1
inactive: [2] | [4] | [5] | [6] | [7] | [8] | [9] | [10] | [11] | [12] | [13] | [14] | [15] | [16] | [17]

CCC(C)c1cc([N+](=O)[O-])cc([N+](=O)[O-])c1O (stereo not given)
inactive: [1] | [2] | [3] | [5] | [10] | [13] | [17] | [18]
active: [4] 8.02 µM | [6] 9.99 µM | [7] 5.15 µM | [8] 14 µM | [9] 7.38 µM | [12] 10 µM | [15] 10.6 µM | [16] 12.6 µM

CCSC(=O)N(CC)C1CCCCC1
inactive: [2] | [4] | [5] | [6] | [7] | [8] | [9] | [10] | [11] | [12] | [13] | [14] | [15] | [16] | [17]

O=C(NC(=O)c1c(F)cccc1F)Nc1cc(Cl)c(OC(F)(F)C(F)F)c(Cl)c1
inactive: [1] | [2] | [3] | [4] | [5] | [6] | [7] | [8] | [9] | [10] | [12] | [13] | [15] | [16] | [17]
active: [14] 39 µM

CCCCCCCCCC[N+](C)(C)CCCCCCCCCC
active: [4] 4.77 µM | [5] 7.76 µM | [6] 3.59 µM | [7] 3.16 µM | [8] 2.22 µM | [9] 4.54 µM | [10] 5.66 µM | [12] 2 µM | [13] 4.95 µM | [15] 1.99 µM | [16] 2.01 µM | [17] 5.15 µM
inactive: [19] | [3]
